Experimental data published in PubChem BioAssay AID504843 (Broad Institute, 2011).
The whole screen tested about 1,200 compounds, of which about 360 (30%) were called active. The list is a sample of the results. Results with a measured potency or affinity are listed apart. Unmarked numbers belong to inactive results. How the calls were made is not given here.

Assay: bacterial growth inhibition, dose response, counter-screen, BacTiter-Glo luminescence, cherry-picked samples (AID 504843);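 further: 0% = median of sample compound wells and -100% = antibiotic control wells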
Conditions: BacTiter-Glo ATP luminescence; series mostly up to 15 µM; activity change, negative = inhibition: at the top concentration

In order of falling “activity change, negative = inhibition” value:
1. COC(=O)/C(=C/c1ccco1)NC(=O)c1ccccc1  16.3%
2. CN1CC(c2ccccc2Cl)C2(COc3ccccc3C2=O)C12C(=O)Nc1ccccc12 (stereo not given)  16%
3. COc1ccc(NS(=O)(=O)c2ccc(NC(=O)Cc3cccs3)cc2)cc1  16%
4. COc1cccc(CNC(=O)CN2C(=O)CCSc3ccc(S(=O)(=O)N4CCCC4)cc32)c1  15.1%
5. O=C(Nc1ccc(Oc2ccccc2)nc1)C1CCCCN1Cc1ccc(OCCO)cc1 (stereo not given)  14%
6. CCOc1ccc2nc(NC(=O)CN3CCC(n4nnc5cc(F)ccc54)CC3)sc2c1  12.9%
7. Cc1cc(C)cc(CSc2nnc(C)c(=O)[nH]2)c1  12.2%
8. NS(=O)(=O)c1ccc(CCNc2nc(C(F)(F)F)nc3ccccc23)cc1  12%
9. CCN(CC)C(=O)Cn1cc(C(=O)C(=O)NCCCn2ccnc2)c2ccccc21  11.8%
10. Cc1ccc(S(=O)(=O)Nc2c(C)n(C)n(-c3ccccc3)c2=O)cc1C(=O)NCc1ccco1  11.8%
11. COCc1cc(CNC(=O)C2CCC(=O)N(Cc3ccccc3OC)C2)[nH]n1 (stereo not given)  11.7%
12. O=C(CCNS(=O)(=O)c1ccccc1C(F)(F)F)NCCCN1CCOCC1  10.8%
13. O=C1CCCC2=C1CC(C(=O)OCc1ccccc1)C(=O)N2Cc1ccccc1 (stereo not given)  10.2%
14. O=C1CN(C(=O)COC(=O)c2cc(S(=O)(=O)N3CCOCC3)ccc2Cl)c2ccccc2N1  9.82%
15. CCCCN1CC(COCc2ccccc2)Oc2cccc(N3CCCC3)c2S1(=O)=O (stereo not given)  8.68%
16. COc1ccc(-c2noc(CSc3nnc(-c4ccncc4)n3-c3ccc(F)cc3)n2)cc1OC  8.62%
17. Nc1cc(OC(=O)c2ccc(F)cc2)nn1S(=O)(=O)c1ccc(F)cc1  8.53%
18. COc1ccc(-c2cc([C@H]3[C@@H]4C=CCC[C@@]4(C)C(=O)N3Cc3ccccc3)ccc2F)cc1  7.72%
19. CC(C)Cc1ccc(CN2CCCC(NC(=O)Cn3cnnn3)C2)cc1 (stereo not given)  7.33%
20. Cc1ccc(C)c(NC(=S)N(CCc2ccncc2)C(C)C)c1  7.28%
21. O=C1/C(=C/c2cccnc2)Oc2cc(OS(=O)(=O)c3ccccc3)ccc21  7%
22. COCC(=O)Nc1ccccc1Br  6.59%
23. CC(=O)c1c(C)[nH]c(C(=O)Nc2ccccc2N2CCOCC2)c1C  6.19%
24. Cc1ccc[n+](CC(=O)c2cc3ccccc3oc2=O)c1  5.66%
25. c1ccc(C2NCCc3ccccc32)cc1 (stereo not given)  5.25%
26. O=C1CCCC2=C1C(c1cccs1)CC(=O)N2c1ccc(F)cc1 (stereo not given)  5.06%
27. Cc1ccc(C(=O)CN2/C(=C(\O)c3ccccc3)C(=O)c3ccccc3S2(=O)=O)c(C)c1  4.58%
28. COC(=O)c1sc(NC(=O)CSc2nnnn2-c2ccc(C)cc2C)nc1C  4.55%
29. COc1ccccc1NS(=O)(=O)c1ccc2[nH]c(=S)oc2c1  3.6%
30. S=C(NCCCn1ccnc1)Nc1cccc(Cl)c1  1.23%
31. CCCc1cc(=O)[nH]c2nnc(SCC(=O)Nc3ccc4c(c3)OCCO4)n12  0.067%
32. COCCn1c(-c2cccc([N+](=O)[O-])c2)nc2c1c(=O)[nH]c(=O)n2Cc1ccccc1  -0.242%
33. COc1ccc2[nH]c3c(=O)n(CCN4CCOCC4)cnc3c2c1  -0.687%
34. O=C(CCCCCNC(=O)c1ccccc1)C[N+](=O)[O-]  -0.921%
35. COCCCNc1nc2c(c(=O)[nH]c(=O)n2C)n1CC(O)COc1cccc(C)c1 (stereo not given)  -1.28%
36. CCn1c(C)nc2cc(C(=O)N/N=C/c3ccc(OC)c(O)c3)ccc21  -1.45%
37. O=C(O)c1cccc(NC(=O)c2ccccc2)c1  -1.77%
38. CCCn1c(N)c(C(=O)CSc2nnnn2-c2ccc(O)cc2)c(=O)n(C)c1=O  -2.28%
39. O=C(NCC1CCCO1)C(c1cccs1)N(C(=O)c1ccc(CN2CCOCC2)o1)c1ccc(Cl)cc1 (stereo not given)  -2.43%
40. CC(C)C[C@@H](CN1CCC[C@@H]1CN1C(=O)C(=O)NC[C@@H]1Cc1ccccc1)N1C[C@H](Cc2ccc(O)cc2)N(CC2CCCCC2)C(=O)C1=O  -2.65%
41. COc1cccc(CN2CC(C(=O)NCCOc3cccnc3)CCC2=O)c1 (stereo not given)  -2.68%
42. COc1ccc(S(=O)(=O)N(C)c2ccc(C(=O)N3CCOCC3)cc2)cc1  -3.06%
43. c1ccc(NC(=NCc2ccco2)c2ccccc2)cc1  -3.37%
44. O=C(O)c1ccc(CSc2nnc(-c3ccncc3)n2-c2ccc(Cl)cc2)cc1  -3.41%
45. O=C(N/C(=C/c1cccc([N+](=O)[O-])c1)C(=O)N1CCOCC1)c1ccc(Br)cc1  -4.16%
46. CCc1nnc(NC(=O)C2CCC2)s1  -4.19%
47. COc1cc(CN(C2CCCCC2C)S(=O)(=O)c2ccc(S(=O)(=O)NC3CC3)cc2)cc(OC)c1OC (stereo not given)  -4.38%
48. Cc1nc(N2CCN(S(=O)(=O)c3ccc(Br)cc3)CC2)c2c(C)c(C)sc2n1  -5.15%
49. CCCNc1nc2c(c(=O)[nH]c(=O)n2C)n1CCCc1ccccc1  -5.21%
50. Cc1cc(C)c2oc(=O)cc(CN3CCN(Cc4ccc5c(c4)OCO5)CC3)c2c1  -5.29%
51. Cc1ccc(CS(=O)(=O)CCC(=O)NCCCN2CCCC2)cc1  -7.04%
52. CN(C)C(=S)Nc1ccc2ccccc2c1  -7.34%
53. Cc1ccc(C)n1-c1ccc(-c2ccnc(N)n2)cc1  -7.48%
54. CCC1CCCCN1Cc1nc2c(c(=O)n(C)c(=O)n2C)n1CCCc1ccccc1 (stereo not given)  -9.51%
55. CC(C)n1ncc2c(C(=O)N3CCN(Cc4ccc(Br)s4)CC3)cc(C3CC3)nc21  -10.1%
56. O=C(CN1CCN(c2ccccc2F)CC1)NC(=O)NCc1ccccc1  -10.5%
57. CC(C)c1c(C(=O)N/N=C/C2CC=CCC2)nnn1-c1nonc1N (stereo not given)  -11.7%
58. Cc1ccnc(NC(c2cccnc2)c2ccc3cccnc3c2O)c1 (stereo not given)  -11.9%
59. CC(C)c1ccc(OCC(=O)NC2=NCCS2)cc1  -12.5%
60. CCC1=C(c2ccc(C)cc2)S(=O)(=O)N=C1N1CCC(C(=O)NCCCN2CCCCC2C)CC1 (stereo not given)  -12.5%
61. CCCOc1cc(C)c(S(=O)(=O)N2CCN(C)CC2)cc1C  -15.3%
62. COc1ccc(-n2c(O)c(/C=N/NS(=O)(=O)c3cccc([N+](=O)[O-])c3)c3ccccc3c2=O)cc1OC  -16.4%
63. Cc1cc(Nc2nc3ccccc3nc2Cl)n(-c2ccccc2C)n1  -19.4%
64. O=C1Nc2ccc(S(=O)(=O)NCCCO)c3cccc1c23  -22.6%
65. CCc1nc2ccccc2c(C(=O)OC2CCOC2=O)c1C (stereo not given)  -24.9%
